{"source": "PubChem BioAssay AID1053174", "about": "(Broad Institute, 2014)", "note": "Screen size: about 1,500 compounds; about 140 (9.3%) were called active. Not all results are given here. A number with no mark means an inactive call. How the calls were made is not given here.", "data": [{"test": "false positives in methylated H4 peptide AlphaScreen detection – biochemical, cherry-picked samples, artefact control for NSD2 inhibitor project, dose response (AID 1053174);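 on activity change, negative = signal loss: 0% = median of neutral control wells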", "settings": "AlphaScreen artifact counterscreen, preloaded methylated H4 peptide; series mostly up to 10 µM; activity change, negative = signal loss: at the top concentration", "values": [{"smiles": "O=c1[nH]c(CN2CCOCC2)nc2cc(Cl)ccc12", "activity change, negative = signal loss": "-0.282%"}, {"smiles": "CC(C)(C)CC(=O)Nc1nnc(SCC(=O)NCc2cccs2)s1", "activity change, negative = signal loss": "-0.29%"}, {"smiles": "COc1ccc(NC(=O)Cn2nnc(C(=O)NCCc3ccc(OC)c(OC)c3)c2N)cc1", "activity change, negative = signal loss": "-5.08%"}, {"smiles": "O=C1Nc2cc(C(=O)N3CCC(N4CCCCC4)CC3)ccc2S/C1=C\\c1ccccc1", "activity change, negative = signal loss": "-9.24%"}, {"smiles": "Cc1sc2ncnc(SCC(=O)Nc3ccc(CN4CCCC4)cc3)c2c1C", "activity change, negative = signal loss": "-3.43%"}, {"smiles": "COc1ccc(OC)c(-c2csc(-c3cccs3)n2)c1", "activity change, negative = signal loss": "-2%"}, {"smiles": "Cc1ccc(-c2ccc(/C=N/NC(=O)CN3CCOCC3)o2)cc1[N+](=O)[O-]", "activity change, negative = signal loss": "-5.05%"}, {"smiles": "C=CCc1cccc2cc(C(=O)Nc3ccc(NC(C)=O)cc3)c(=O)oc12", "activity change, negative = signal loss": "-3.44%"}, {"smiles": "CS(=O)(=O)N(CC(=O)NCc1ccco1)c1ccc2c(c1)OCO2", "activity change, negative = signal loss": "-6.79%"}, {"smiles": "COCC(C)n1c(SCC(=O)NC2CCCCC2C)nc2ccccc2c1=O", "note": "(stereo unspecified)", "activity change, negative = signal loss": "-4.78%"}, {"smiles": "COC(=O)c1nc(NC(=O)c2ccccc2)n[nH]1", "activity change, negative = signal loss": "-0.64%"}, {"smiles": "Cc1[nH][nH]c(=O)c1C(c1ccc(-c2ccc(Cl)cc2)o1)c1c(C)[nH][nH]c1=O", "activity change, negative = signal loss": "-6.16%"}, {"smiles": "CCOc1ccc(C(CC(=O)O)NC(=O)C23CC4CC(CC(C4)C2)C3)cc1OC", "note": "(stereo unspecified)", "activity change, negative = signal loss": "4.36%"}, {"smiles": "CCOC(=O)c1nnn(-c2nonc2OC)c1-c1ccccc1", "activity change, negative = signal loss": "-3.01%"}, {"smiles": "Cc1ccccc1-n1nc(C)c2c1N=C1C(Cl)=CC(Cl)=CN1C2c1ccc(C(=O)O)cc1", "note": "(stereo unspecified)", "activity change, negative = signal loss": "-5.91%"}, {"smiles": "CC1CCN(CCC(=O)Nc2ccccc2)CC1", "activity change, negative = signal loss": "-3.77%"}, {"smiles": "Cc1cc(=O)[nH]c(N/N=C/c2c(C)nn(-c3ccccc3Cl)c2Cl)n1", "activity change, negative = signal loss": "-5.79%"}, {"smiles": "CCN1CCCC1CNc1ncnc2c1[nH]c1ccc(F)cc12", "note": "(stereo unspecified)", "activity change, negative = signal loss": "-7.31%"}, {"smiles": "C/C(=N/NC(=O)CCc1ccccc1)c1ccco1", "activity change, negative = signal loss": "1.24%"}, {"smiles": "COC(=O)[C@H](Cc1ccccc1)NC(=O)Nc1ccc(S(N)(=O)=O)cc1", "activity change, negative = signal loss": "-3.74%"}, {"smiles": "NC1=CC(=O)C(=O)c2cccnc21", "activity change, negative = signal loss": "-4.08%"}, {"smiles": "CC(=O)c1cc(-c2ccccc2)n(CC(=O)NC2CCCCC2)c1C", "activity change, negative = signal loss": "-3.2%"}, {"smiles": "N#Cc1ccc(CSc2ncccn2)cc1", "activity change, negative = signal loss": "-5.04%"}, {"smiles": "COc1ccccc1N(C)S(=O)(=O)c1ccc(C(=O)NC2CCCCCC2)cc1", "activity change, negative = signal loss": "-2.33%"}, {"smiles": "Cn1ncc2c(Nc3cccc4ccccc34)ncnc21", "activity change, negative = signal loss": "-0.685%"}, {"smiles": "CCOc1cc(/C=C/C(=O)OCC(=O)NCCN2C(=O)CSC2=O)ccc1OCC(C)C", "activity change, negative = signal loss": "-3.73%"}, {"smiles": "CCOc1ccccc1Nc1nnc(SCc2ccc(C(=O)OC)o2)s1", "activity change, negative = signal loss": "6.37%"}, {"smiles": "Cc1[nH][nH]c(=O)c1C(c1ccc2c(c1)OCO2)c1c(C)[nH][nH]c1=O", "activity change, negative = signal loss": "-7.25%"}, {"smiles": "O=C1C=CC(=O)N1c1ccc(N2CCCCC2)cc1", "activity change, negative = signal loss": "0.066%"}, {"smiles": "CCN(CC)CCCC(C)n1c2nc(=O)[nH]c(=O)c-2nc2cc(Cl)ccc21", "note": "(stereo unspecified)", "activity change, negative = signal loss": "-0.97%"}, {"smiles": "CCOC(=O)c1c(C)[nH]c(C(=O)NCCN2CCOCC2)c1C", "activity change, negative = signal loss": "-4.69%"}, {"smiles": "O=C(CNC(=O)c1ccccc1)Oc1ccc([N+](=O)[O-])cc1", "activity change, negative = signal loss": "-0.899%"}, {"smiles": "Clc1ccc(C2=CSC3=Nc4cccc5cccc(c45)N23)cc1", "activity change, negative = signal loss": "-4.57%"}, {"smiles": "O=C(Cn1cc(C(F)(F)F)ccc1=O)Nc1ccc2c(c1)OCCO2", "activity change, negative = signal loss": "-1.84%"}, {"smiles": "C=CCn1c(=NC(=O)c2ccc(S(=O)(=O)N3CCCC3)cc2)sc2cc(NC(C)=O)ccc21", "activity change, negative = signal loss": "-1.39% [at 5 µM]"}, {"smiles": "C(=N/Nc1cc(N2CCOCC2)nc(N2CCOCC2)n1)/c1ccccc1", "activity change, negative = signal loss": "-3.4%"}, {"smiles": "CCN(CC)S(=O)(=O)c1ccc(N2CCN(C)CC2)c(NC(=O)Nc2ccccc2F)c1", "activity change, negative = signal loss": "-5.39%"}, {"smiles": "Cc1cccc(OCCC(=O)Nc2ccccc2C(N)=O)c1", "activity change, negative = signal loss": "-6.47%"}, {"smiles": "COc1ccc(S(=O)(=O)N2CCCC(C(=O)NCCCn3ccnc3)C2)cc1OC", "note": "(stereo unspecified)", "activity change, negative = signal loss": "-0.456%"}, {"smiles": "O=c1ccc2c(-c3ccccc3S(=O)(=O)O)c3ccc(O)c(O)c3oc-2c1O", "AC35": "0.557 µM (active)"}, {"smiles": "CC(=O)N(C1=C(Cl)C(=O)c2ccccc2C1=O)c1ccc(C(=O)O)cc1", "activity change, negative = signal loss": "1.35%"}, {"smiles": "CCN(CC)CCCNC(=O)c1cc(-c2cccc(Cl)c2)on1", "activity change, negative = signal loss": "-3.33%"}, {"smiles": "Cc1ccc(S(=O)(=O)N(C)C)cc1NC(=O)/C=C/c1cccs1", "activity change, negative = signal loss": "-7.91%"}, {"smiles": "Cc1ccnc(N2CCC(C(=O)NC3CCCCCC3)CC2)n1", "activity change, negative = signal loss": "1.89%"}, {"smiles": "O=C1C(Cl)=C(Oc2ccccc2)C(=O)c2ccccc21", "activity change, negative = signal loss": "-1.11%"}, {"smiles": "O=[N+]([O-])c1ccccc1Nc1ccc(O)cc1", "activity change, negative = signal loss": "-22.6%"}, {"smiles": "CCC1=[N+]([O-])C(C)(/C(C)=N\\O)N(O)C1(C)C", "note": "(stereo unspecified)", "activity change, negative = signal loss": "-1.82%"}, {"smiles": "C=CCNCCCCOc1ccccc1", "activity change, negative = signal loss": "-2.37%"}, {"smiles": "COC(=O)CCCCC1=CCC2C(=O)C=C(O)C2C1", "note": "(stereo unspecified)", "activity change, negative = signal loss": "-3.31%"}, {"smiles": "CCN(CC)CCOc1ccc2c(c1)C(=NNC(=O)c1ccccn1)c1cc(OCCN(CC)CC)ccc1-2", "activity change, negative = signal loss": "-19.1%"}, {"smiles": "COc1cc(C(=O)Nn2c(O)c(C3=c4ccccc4=NC3=O)sc2=S)ccc1O", "activity change, negative = signal loss": "-2.75%"}, {"smiles": "Oc1ccc(CNc2ccccc2O)cc1", "activity change, negative = signal loss": "-4.59%"}, {"smiles": "O=C(/C=C/c1ccc(Cl)cc1Cl)NCc1ccco1", "activity change, negative = signal loss": "-1.78%"}, {"smiles": "Cc1ccc(/C=N/NC(=O)c2cc3ccccc3cc2O)o1", "activity change, negative = signal loss": "0.575%"}, {"smiles": "O=C(NNC(=O)c1ccc(Cl)nc1)c1ccc(Br)cc1", "activity change, negative = signal loss": "1.02%"}, {"smiles": "O=C(NCc1ccco1)c1nc(-c2ccccc2)n(-c2ccccc2)n1", "activity change, negative = signal loss": "-0.34%"}, {"smiles": "O=C(CN1C(=O)c2ccc([N+](=O)[O-])cc2C1=O)Nc1nnc(C2CC2)s1", "activity change, negative = signal loss": "3.62%"}, {"smiles": "CCOC(=O)c1c(C)[nH]c2c1-c1ccccc1C(=O)C2=O", "activity change, negative = signal loss": "-0.086%"}, {"smiles": "Cc1[nH]n(-c2ccccc2)c(=O)c1N=Nc1ccccc1C(=O)N1CCCCC1", "activity change, negative = signal loss": "-13.8%"}, {"smiles": "Cc1ccc(C(=O)Cn2cc([N+](=O)[O-])nc2C)cc1", "activity change, negative = signal loss": "3.46%"}, {"smiles": "CN(C(=O)CN1C(=O)S/C(=C\\c2ccccc2F)C1=O)C1CCS(=O)(=O)C1", "note": "(stereo unspecified)", "activity change, negative = signal loss": "-3.69%"}, {"smiles": "CCNC(=O)C1(C)CCCN(C(=O)c2ccc3ccccc3n2)C1", "note": "(stereo unspecified)", "activity change, negative = signal loss": "-5.17%"}, {"smiles": "Cc1ccc(S(=O)(=O)/N=C2\\C=C(NS(=O)(=O)c3ccc(C)cc3)C(=O)c3ccccc32)cc1", "AC35": "9.17 µM (active)"}, {"smiles": "COc1ccc(NC(=O)C2Cc3c(-c4ccc(Cl)cc4)ccnc3O2)cc1", "note": "(stereo unspecified)", "activity change, negative = signal loss": "3.24%"}, {"smiles": "Cc1c(CC(=O)N2CCN(C(=O)C3COc4ccccc4O3)CC2)c(=O)oc2c(O)c(O)ccc12", "note": "(stereo unspecified)", "activity change, negative = signal loss": "-19.2%"}, {"smiles": "O=C(CSc1nnc(-c2ccccc2O)o1)NC1CCCCC1", "activity change, negative = signal loss": "-3.17%"}]}]}
